Compound activity (PubChem)
HepG2 tox: qHTS for Inhibitors of TGF-b: Cytotox Counterscreen; HepG2 CAGA-GFP viability, ATP luminescence, 18 h; Potency, µM (doses to about 46.1 µM), most hits filed as cytotoxic; 410,000 compounds, 0.76% hits; AID 588856, 2011
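CellTiter-Glo luminescence gave cytotoxicity after 18 hours at 37 degrees C. The cells were HepG2 CAGA-GFP in 1% FBS DMEM, stimulated with 500 pg/mL TGF-beta after compound addition. %Activity was normalised to no-cell wells (complete cell-killing) and DMSO (no toxicity), and curves were fitted and classified.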
Giardia killer: Small Molecules that selectively kill Giardia lamblia: qHTS; Giardia lamblia trophozoite viability; activity change, % at 7.66 µM, hits read low; 340,000 compounds, 0.15% hits; in the data active = activity change below about -80%; inconclusive = between about -30% and that limit;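 note: parasites exposed to compound for two days anaerobically before the ATP read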
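Each well holds 100 Giardia trophozoites and compound. After two days (48 hrs) at 37 deg C in anaerobic conditions, ATP is quantified by luminescence.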
ATXN2 expr inh: Primary qHTS for Inhibitors of ATXN expression; HEK-293 ATXN2-luciferase reporter, luminescence, 24 h; Potency, µM (highest dose often 57 µM), actives largely listed as inhibitors; 360,000 compounds, 0.72% hits; AID 1745845, 2022; note: nearly all actives have a fitted effect of over 55% in size
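ATXN2-luciferase reporter cells (luciferase flanked by upstream and downstream ATXN2 gene portions) were treated 24 h at 37 °C with compounds at up to 57 uM. SteadyGlo luminescence gave expression; GF-AFC fluorescence gave viability.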
S2 tox: Viability Counterscreen for Primary qHTS for Inhibitors of ATXN expression. S2 cells (HEK-293 line with an ATXN2-luciferase reporter) viability, CellTiter-Fluor protease fluorescence, 24 h. 400,000 compounds, 0.49% hits. Potency, µM (titrated, usually from 56.7 µM), actives largely listed as cytotoxic; note: nearly all actives have a fitted effect of over 40% in size
TGFb SMAD3 inh: qHTS for Inhibitors of TGF-b; Potency, µM (series often up to 46.1 µM), most hits filed as inhibitors; AID 588855, 2011; 410,000 compounds, 1.2% hits; HepG2 CAGA-GFP TGF-b/SMAD3 reporter, GFP fluorescence, 18 h; TGF-beta stimulated, 500 pg/mL final; note: nearly all actives have a fitted effect of over 65% in size
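Smad-responsive CAGA-GFP expression was quantified in HEPG2 cells exposed to compounds and 500 pg/mL final TGF-beta for 18 h at 37 degrees C; unstimulated wells defined full inhibition.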
uPA generation: qHTS for Inhibitors of Cell Surface uPA Generation; cell surface uPA generation assay, qHTS; Potency, µM (highest dose often 38.3 µM), usual class: inhibitors; 330,000 compounds, 0.31% hits; active = well fitted inhibition curve with a large enough effect; inconclusive = small, poorly fitted or top-dose-only effect; inactive = no such curve, though single readings can be large or run the other way; tested in mouse RAW 264.7 cells; note: nearly all actives have a fitted effect of over 55% in size
A number is an active result; - = inactive; ? = inconclusive; . = no result given. Hits are enriched below; roughly 2.6% of the tested compounds scored in any of these assays. Unless noted, calls come from the whole dose curve; as a rule, active = well fitted curve in the direction sought with a large enough effect; inconclusive = small, poorly fitted or top-dose-only effect, or another doubt; inactive = no such curve, though single readings can be large; an effect the other way counts as inactive or inconclusive.

SMILES	HepG2 tox	Giardia killer	ATXN2 expr inh	S2 tox	TGFb SMAD3 inh	uPA generation
O=C1O[C@@H]2[C@@H](O)[C@H](O)O[C@@H]2[C@H]1O	.	.	.	-	.	.
CC1=C(C)/C(=N\OS(=O)(=O)c2ccccc2)C=CC1=O	14µM	-	10µM	11µM	?	-
CC(=O)Nc1ccccc1-c1nc(CNC(=O)c2ccc(C)cc2)c(C)o1	.	.	.	-	.	.
COc1ccc(-c2csc(NC(=O)c3ccc(OCC(=O)N4CCOCC4)c(OC)c3)n2)cc1OC	-	-	15.8µM	?	-	-
Cc1cccc(OCC(O)CNC(C)(C)C)c1C (stereo not given)	.	.	-	-	.	.
Cc1c(F)cccc1Cn1cnc2c(cnn2C(C)(C)C)c1=O	-	.	.	.	-	.
COC(=O)CCC(NC(=O)OCc1ccccc1)C(=O)NC(CC(C)C)C(=O)OC (stereo not given)	-	-	-	-	-	-
C[C@@H]1[C@H](C)CC[C@]2(C(=O)O)CC[C@]3(C)C(=CC[C@@H]4[C@@]5(C)CC[C@H](O)C(C)(C)[C@H]5CC[C@]43C)[C@@H]12	.	.	55.9µM	.	.	.
CC(C)C[C@H](CO)Nc1nc(Nc2cccc(Cl)c2)c2ncn(C(C)C)c2n1	-	-	?	22µM	?	?
COC(=O)C1CCCCN1Cc1ccc2c(c1)CN(C(=O)c1ccc(F)cc1)CCO2 (stereo not given)	.	.	.	-	.	.
CC(=O)Nc1ccc(NS(=O)(=O)c2ccc(C)cc2)c([N+](=O)[O-])c1	-	-99.1	-	-	-	-
CC1=CC(C)(C)N2C(=O)C3(C(C#N)=C(N)Oc4cc(O)ccc43)c3c(C)c(C)cc1c32 (stereo not given)	-	-	?	13µM	?	.
CCN1C(=O)N[C@@H](c2cccc(C(F)(F)F)c2)C(C(=O)OC)=C1C	-	-	-	-	-	-
COc1cccc(OC)c1C(=O)NC(C)C12CC3CC(CC(C3)C1)C2 (stereo not given)	-	-	-	-	-	-
O=C(C[C@H]1C[C@H](C(=O)N2CCOCC2)[C@@]2(CCC3CCCC3)c3[nH]c4cc(-c5ccco5)ccc4c3CCN2C1=O)NCc1cccc(C(F)(F)F)c1	-	-	-	?	?	-
O=C1c2ccccc2-c2onc3ccc(N4CCCC4)c1c23	-	-	?	24µM	?	?
Cc1cnc(NC(=O)C2CC(=O)N(c3cccc(Cl)c3)C2)s1 (stereo not given)	1.78µM	-	0.562µM	?	?	-
CCn1c(CN2CCOCC2)nc2cc(NC(=O)c3cc(OC)c(OC)c(OC)c3)ccc21	-	.	-	-	-	.
O=C1N=c2ccccc2=C1c1sc(=S)n(-c2ccc(O)cc2)c1O	-	-	-	-	-	-
COc1ccc(C2c3c(ncn(CCCO)c3=N)Oc3ccc4ccccc4c32)cc1OC (stereo not given)	-	-	?	?	?	-
CCN(CC)C(=O)[C@H]1C[C@H](CC(=O)NC(C)(C)C)C(=O)N2CCc3c([nH]c4ccc(Cl)cc34)[C@]12C	-	-	-	?	?	-
Cc1ccc2c(c1)Oc1ccc(NC(=O)CCCl)cc1C(=O)N2	-	-	.	-	?	8.9µM
C=CC(=O)Nc1cccc(Nc2nc(NC3CCC(N(C)C)CC3)nc3c2ncn3C(C)C)c1 (stereo not given)	.	.	0.0306µM	.	.	.
CC(C)(C)c1cc[n+](C2=C([O-])c3ccccc3C(=O)/C2=N\S(=O)(=O)c2cccs2)cc1	4.47µM	-	10.6µM	?	2.82µM	-
O=C(CN1C(=O)c2ccccc2C1=O)c1ccccc1	-	?	-	-	?	-
SMILES	HepG2 tox	Giardia killer	ATXN2 expr inh	S2 tox	TGFb SMAD3 inh	uPA generation
CC(=O)c1ccc(-c2cc(F)cc3c2OC(CNC(=O)c2ccc[n+]([O-])c2)C3)s1 (stereo not given)	.	.	.	-	.	.
CC(C)(C)n1ncc2c(=O)n(Cc3ccc(Cl)cc3F)cnc21	-	.	.	.	?	.
COc1ccc(NC(=O)c2cccc(N3C(=O)c4cccc([N+](=O)[O-])c4C3=O)c2)cc1	-	-	-	-	-	?
CSc1cccc(NC(=S)N2CCC(c3ccccc3)C2)c1 (stereo not given)	-	-	-	-	-	-
O=C1CC(c2ccc3c(c2)OCCO3)Oc2ccccc21 (stereo not given)	-	-	-	-	-	-
COc1ccc(C2c3ccc4ccccc4c3Oc3ncn(CCCN(C)C)c(=N)c32)cc1 (stereo not given)	-	-	?	?	?	-
CCc1ccc(OCC2c3cc(OC)c(OC)cc3CCN2C(=O)Cc2ccc(OC)c(OC)c2)cc1 (stereo not given)	-	.	?	-	11.2µM	.
CCCCn1c(N)c(N(Cc2ccccc2OC)C(=O)c2ccc(N3CCCC3=O)cc2)c(=O)[nH]c1=O	-	-	-	-	-	-
Cc1cc(NS(=O)(=O)c2ccc(NC(=O)c3ccc([N+](=O)[O-])s3)cc2)nc(C)n1	-	-	-	?	?	-
CC(C)c1ccc(NC(=O)Nc2nc(C(N)COCc3ccccc3)cs2)cc1 (stereo not given)	10µM	.	?	?	11µM	.
Cc1csc(CN(C)C(=O)c2sc3ncnc(NCC4CCCO4)c3c2C)n1 (stereo not given)	.	.	.	-	.	.
CCc1ccccc1NC(=O)Nc1nnc(N(C)Cc2ccccc2)s1	-	.	.	.	12.6µM	.
C=C1C(=O)[C@]23C[C@H]1CCC2[C@@]1(C)C(C[C@@H]3O)[C@](C)(C(=O)OC)CC[C@@H]1O (stereo not given in full)	5µM	.	1.6µM	.	0.79µM	.
O=C(C[n+]1ccccc1Br)c1ccc(O)c(O)c1	-	.	.	.	-	.
Cc1ccc(C)c(N2CCN(CCCNC(=O)Cn3c(-c4cccs4)cc4ccccc43)CC2)c1	-	.	25µM	?	13µM	.
CC1(C)C[C@H](O)[C@]2(CO)[C@H](O)C[C@]3(C)C(=CCC4[C@@]5(C)CC[C@H](O)C(C)(C)C5CC[C@]43C)[C@@H]2C1 (stereo not given in full)	11.2µM	-	?	?	?	-
COc1ccc(Nc2cc(C)nc(NCc3ccccc3)n2)cc1	-	-	-	-	13µM	-
Clc1ccc(Nc2nc(Nc3ccc(Cl)cc3)nc(N3CCOCC3)n2)cc1	-	.	.	.	-	.
CCCCCC1(C(=O)OCC)CC(CSC(=N)N)OC1=O (stereo not given)	-	?	-	-	13µM	?
Nc1c(C(=O)Nc2ccc(S(=O)(=O)N3CCCC3)cc2)sc2nc3ccc(OC(F)(F)F)cc3cc12	1.78µM	-	?	.	-	-
COc1ccccc1N(C(C)=O)C1=C(Cl)C(=O)c2ccccc2C1=O	11µM	.	.	.	-	.
COc1cc2nc(N(CCCN(C)C)C(=O)c3ccc(C(=O)c4ccccc4)cc3)sc2cc1OC	15.8µM	-	?	.	?	-
CN(C)CCCN(C(=O)c1ccc2ccccc2c1)c1nc2cc3c(cc2s1)OCO3	-	-	25.1µM	31.6µM	-	-
CN1C(=O)/C(=C/c2ccc3c(c2)OCO3)N=C1c1ccccc1	-	-	-	-	-	-
O=C(NCC12CC3CC(CC(C3)C1)C2)c1cc2nc(-c3ccc(Cl)cc3)cc(C(F)(F)F)n2n1	-	.	-	-	-	.
CN(C)c1ccc(/C=C/c2cc3ccccc3cn2)cc1	-	.	.	.	11.2µM	.
CN(C)c1ncc(C2=C(Cl)C(=O)C(N3CCCC3)=C(Cl)C2=O)s1	-	-	25µM	.	-	.
COc1ccc(N2CCN(C(=O)CN3CCSc4ccccc43)CC2)cc1	-	.	-	-	-	.
Cc1cccc(N=C2NN=C(c3ccc4c(c3)OCCO4)CS2)c1	-	-	-	-	-	.
Cc1cccc2nc(-c3ccccn3)c(Nc3ccc(F)cc3)n12	-	.	17.8µM	.	?	.
